According to PubChem BioAssay AID1159580 (chemical genetic matrix, 2015):
Values joined by “and” are separate entries in the source; they are usually repeats but may differ in a detail not shown here. Equal values may be shown once. The whole screen tested about 5,500 compounds, of which about 2,000 (36%) were called active. Roughly 18% stayed inconclusive and do not appear here. Cut-off read from the data, not from the text of the source: active = normalized growth mostly below about 0.91 (no sharp cut-off); inconclusive = no clear call, values can overlap the other calls; inactive = mostly above about 0.92. The list shows a part of the results.

Experiment: chemical genetic growth profiling, strain panel (AID 1159580);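 note: tested at 20 µM; growth read once vehicle control cultures reached saturation at 30 °C; 1 = growth at the plate median or of vehicle wells; lower values mean less growth of the strain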
Conditions: S. cerevisiae deletion strains, growth OD

Measured: normalized growth

OCCN1CCN(CCCN2c3ccccc3Sc3ccc(C(F)(F)F)cc32)CC1
active: locus YAL021C, strain ccr4, hits give low values 0.828 | locus YAL026C, strain drs2, hits give low values 0.0826 | locus YBR021W, strain FUR4, hits give low values 0.589 | locus YBR023C, strain chs3, hits give low values 0.899 | locus YDR069C, strain doa4, hits give low values 0.863 | locus YDR137W, strain rgp1, hits give low values 1.27 [resistant] | locus YDR195W, strain ref2 1.27 [resistant] | locus YDR388W, hits give low values 0.878 | locus YFR010W, strain ubp6, hits give low values 0.839 | locus YGR229C, strain SMI1, hits give low values 0.602 and 0.781 | locus YGR252W, strain gcn5, hits give low values 0.664 | locus YJL095W, strain BCK1, hits give low values 0.794
inactive: locus YAL013W, strain DEP1, hits give low values 0.947 and 0.96 | locus YAL030W, strain snc1, hits give low values 0.984 | locus YAL040C, strain CLN3, hits give low values 1.01 | locus YBL061C, strain skt5, hits give low values 0.951 | locus YBR009C, strain hhf1, hits give low values 0.935 | locus YBR171W, strain sec66, hits give low values 0.992 | locus YBR229C, strain ROT2, hits give low values 0.987 | locus YBR231C, strain swc5, hits give low values 0.964 | locus YBR279W, strain paf1, hits give low values 0.953 | locus YCL011C, strain gbp2, hits give low values 0.919 | locus YCL016C, strain dcc1, hits give low values 0.937 | locus YCL029C, strain bik1, hits give low values 0.978 | locus YCL061C, strain MRC1 (second series), hits give low values 0.957 | locus YCL069W, strain vba3, hits give low values 0.995 | locus YCR088W, strain abp1, hits give low values 0.987 | locus YDL005C, strain med2, hits give low values 1 | locus YDL035C, strain GPR1, hits give low values 0.928 | locus YDL040C, strain nat1, hits give low values 0.98 | locus YDL074C, strain BRE1, hits give low values 0.808 | locus YDL101C, strain DUN1, hits give low values 0.979 | locus YDL134C, strain PPH21, hits give low values 0.977 | locus YDL185W, strain tfp1, hits give low values 0.981 | locus YDL192W, strain arf1, hits give low values 0.963 | locus YDR001C, strain nth1, hits give low values 0.989 | locus YDR101C, strain arx1, hits give low values 0.933 | locus YDR150W, strain NUM1, hits give low values 0.997 | locus YDR159W, strain sac3, hits give low values 0.992 | locus YDR162C, strain NBP2, hits give low values 0.947 | locus YDR297W, strain sur2, hits give low values 0.981 | locus YDR318W, strain mcm21, hits give low values 0.947 | locus YDR334W, strain swr1, hits give low values 0.987 | locus YDR335W, strain msn5, hits give low values 0.972 | locus YDR363W, strain ESC2, hits give low values 0.978 | locus YDR392W, strain spt3, hits give low values 1.06 | locus YDR502C, strain sam2, hits give low values 0.939 | locus YEL003W, strain gim4, hits give low values 0.982 | locus YEL037C, strain rad23, hits give low values 0.994 | locus YEL061C, strain CIN8 (second series), hits give low values 0.973 | locus YEL061C, strain CIN8, hits give low values 0.996 | locus YER002W, strain NOP16, hits give low values 1 | locus YER015W, strain faa2, hits give low values 0.931 | locus YER016W, strain bim1, hits give low values 0.979 | locus YER110C, hits give low values 0.996 | locus YER111C, strain swi4, hits give low values 0.986 | locus YER155C, strain BEM2 (second series), hits give low values 1 | locus YER155C, strain BEM2, hits give low values 0.989 | locus YER167W, strain BCK2, hits give low values 0.974 | locus YGL078C, strain dbp3, hits give low values 0.986 | locus YGL086W, strain mad1, hits give low values 0.964 | locus YGL167C, strain pmr1, hits give low values 0.976 | locus YGL173C, strain kem1, hits give low values 0.964 | locus YGL227W, strain vid30, hits give low values 0.984 | locus YGL240W, strain doc1, hits give low values 0.997 | locus YGL248W, strain PDE1, hits give low values 0.989 | locus YGL253W, strain hxk2, hits give low values 0.917 | locus YGR078C, strain PAC10, hits give low values 0.907 and 0.971 | locus YGR135W, strain pre9, hits give low values 0.896 | locus YHR013C, strain ard1, hits give low values 1 | locus YHR027C, strain rpn1, hits give low values 0.937 | locus YHR030C, strain SLT2, hits give low values 0.933 | locus YHR079C, strain IRE1 (second series), hits give low values 0.973 | locus YHR094C, strain hxt1, hits give low values 0.992 | locus YHR129C, strain ARP1, hits give low values 0.983 | locus YHR142W, strain chs7, hits give low values 0.897 | locus YHR200W, strain rpn10, hits give low values 0.968 | locus YIL066C, strain RNR3, hits give low values 0.915 | locus YIL073C, strain SPO22, hits give low values 1.18 | locus YIL125W, strain kgd1, hits give low values 0.995 | locus YIR030C, strain dcg1, hits give low values 0.985 | locus YJL092W, strain hpr5, hits give low values 0.969 | locus YJL095W, strain BCK1 (second series), hits give low values 0.94 | locus YJL115W, strain asf1, hits give low values 0.95 | locus YJL129C, strain trk1, hits give low values 0.96 | locus YJL134W, strain LCB3, hits give low values 0.997 | locus YJL154C, strain vps35, hits give low values 0.982 | locus YJL164C, strain tpk1, hits give low values 0.917 | locus YJL166W, strain qcr8, hits give low values 0.956 | locus YJL168C, strain set2, hits give low values 0.991 | locus YJL187C, strain SWE1 (second series), hits give low values 0.905 | locus YJR043C, strain POL32, hits give low values 0.971
